# Reference: PubChem BioAssay AID2012 (Sanford-Burnham Center for Chemical Genomics, 2009)
# About 2,700 (0.93%) of roughly 290,000 compounds were called active. How the calls were made is not given here. This excerpt belongs to a sample that is enriched for actives.
# Biological target: Eukaryotic translation initiation factor 4H (Homo sapiens) (UniProt Q15056)
# Test: human eIF4H binding inhibitors, primary screen, translation initiation inhibitor project, biochemical, uHTS, fluorescence polarization (AID 2012);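 further: calls also rest on retests at 20 µM and on dose response follow-up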
# Conditions: eIF4H fluorescence polarization binding assay, stronger effect = higher value
Compound,inhibition (at 35 µM),"inhibition (confirmation average, at 20 µM) [%]"
O=S(=O)(c1ccc(Cl)cc1)c1nc(-c2ccccc2F)oc1NCCN1CCOCC1,-7.4% (inactive),–
CCOCCCN(C(=O)Cn1nnc(-c2ccc(OC)c(OC)c2)n1)C(CC)C(=O)NC1CCCC1 (configuration not stated),-12.4% (active),91
O=C(NCc1ccccn1)c1ccc2nc(-c3ccco3)c(-c3ccco3)nc2c1,97% (active),–
Cc1nnc(N(Cc2ccco2)C(=O)c2ccno2)s1,55.4% (active),–
COc1ccc(C(=S)Nc2ccccc2)cc1,-0.5% (inactive),–
CCn1c(/C=C/c2ccc([N+](=O)[O-])o2)nc2ccccc2c1=O,83.6% (active),56.8
COc1ccccc1OCCCC(=O)Nc1ccc2c(c1)OCCO2,-2.5% (inactive),–
S=C(NCc1cccs1)Nc1ccc(Cl)cc1,-10% (inactive),–
CC(=O)N(CN1C(=O)C2C3C=CC(C3)C2C1=O)c1cccc(Cl)c1 (configuration not stated),-5.8% (active),61.4
O=C(O)CC(c1ccccc1F)N1Cc2ccccc2C1=O (configuration not stated),0.1% (inactive),–
CC(C)OC(=O)c1ccc(COc2ccc3ccc(=O)oc3c2)o1,1.1% (inactive),–
Cc1ccc(S(=O)(=O)N(CC(=O)Nc2cccnc2)c2ccc(Br)cc2)cc1,2% (inactive),–
Cc1cc(=O)[nH]c(=S)[nH]1,2.4% (inactive),–
COc1ccc(NS(=O)(=O)c2ccc(N3CCN(CCO)CC3)c([N+](=O)[O-])c2)cc1,-9.3% (inactive),–
CCN(CC)C(=O)C(=O)Nc1cccc(Br)c1,-3% (inactive),–
CCOC(=O)c1c(C)[nH]c2c1-c1ccccc1C(=O)C2=O,-11% (inactive),–
O=C(NC(=S)Nc1ncccn1)c1ccccc1Br,-2% (inactive),–
Oc1ccc(N=Cc2c(O)ccc3ccccc23)cc1,19% (inactive),–
COc1cc2c(C(=O)N3CCN(C)CC3)c(CSc3ccccc3)n(C)c2cc1Br,1.1% (active),81.5
CCCCc1nc2cc(C(=O)N3CCCCC3CCO)ccc2o1 (configuration not stated),-1.1% (inactive),–
O=C1N/C(=C/c2cccn2-c2ccccc2)C(=O)N1c1cccc(Cl)c1,2.6% (inactive),–
COc1ccc(/C=C2\SC(=S)N(CCCC(=O)NC3CCCC3)C2=O)cc1OC,48.7% (inactive),–

Compound,inhibition (at 35 µM),"inhibition (confirmation average, at 20 µM) [%]"
CC(Oc1cc2oc(=O)c3c(c2cc1Cl)CCCC3)C(=O)NCc1ccncc1 (configuration not stated),-3.9% (inactive),–
CCOC(=O)C1=C(C)NC(=S)NC1c1cccs1 (configuration not stated),-5% (inactive),–
O=C1CC(c2ccccc2)C(=O)N1c1cccc(O)c1 (configuration not stated),-6.1% (inactive),–
COc1ccc(CC(NC(C)=O)C(=O)NC2CCN(C(=O)c3ccc(Cl)cc3)CC2)cc1 (configuration not stated),-0.5% (inactive),–
COc1ccccc1C(=O)N(Cc1ccc(C)o1)C1CCS(=O)(=O)C1 (configuration not stated),-6.1% (inactive),–
Cc1cc(/C=C2\SC(=O)N(C)C2=O)c(C)n1-c1cccc(C(=O)O)c1,89.5% (active),–
COc1ccc(NS(=O)(=O)c2cc(NC(=O)C3CCCCC3)ccc2N2CCOCC2)cc1,13.7% (active),81.1
COc1ccc(N(CC(=O)Nc2cc(OC)ccc2OC)S(=O)(=O)c2c(C)noc2C)cc1,-10.2% (inactive),–
Cn1c(=O)n(Cc2ccco2)c(=N)c2c3c(sc21)CCCC3,-14.4% (inactive),–
CSCCC(NC(=O)c1ccco1)C(=O)OCC(=O)Nc1ncc(Cl)c(C)c1Cl (configuration not stated),4.5% (inactive),–
Cc1ccc(NC(=O)CSc2nn3c(=O)c(C)nnc3s2)cc1Cl,-27.5% (inactive),–
C#CCOc1ccccc1/C=C1/C(=O)ON=C1C,-20.1% (inactive),–
CC(=O)NC(Cc1ccc(F)c(F)c1)C(=O)NC1CCN(C(=O)c2ccc(C)cc2)CC1 (configuration not stated),-14.2% (inactive),–
O=C(CCCN1C(=O)/C(=C\c2ccco2)SC1=S)Nc1cccc2ccccc12,91.9% (inactive),-11.3
COc1ccc(Cc2nnc(NC(=O)c3ccc(OC)cc3OC)s2)cc1,4.9% (inactive),–
COc1ccc(CCn2c(-c3ccco3)nc3nc4ccccc4nc32)cc1OC,3.6% (inactive),–
CN(CCOc1ccccc1)C(=O)c1cc(COc2c(F)cccc2F)on1,-0.6% (inactive),–
COc1ccc(OC)c(S(=O)(=O)n2c([N+](=O)[O-])cnc2C)c1,-9.3% (inactive),–
CCOc1ccc(N(C)Cc2cc(=O)oc3ccc(OC)cc23)cc1,4.8% (inactive),–
CC(C)(C)C(=O)OCc1nc(-c2ccc(O)c(O)c2)cs1,1.2% (inactive),–
O=C(NCc1ccccc1Cl)C1CCN(S(=O)(=O)c2cccc3nonc23)CC1,9.7% (inactive),–
CC(NC(=O)COc1ccc(-c2ccccc2)cc1)C1CCCO1 (configuration not stated),-6.9% (inactive),–

Compound,inhibition (at 35 µM),"inhibition (confirmation average, at 20 µM) [%]"
CC(C)c1ccc(OCC(O)CN2CCN(c3ccccn3)CC2)cc1 (configuration not stated),-9.3% (inactive),–
CN(Cc1ccccc1)CC(O)COc1ccc(CNCc2cc3ccccc3s2)cc1 (configuration not stated),-2% (inactive),–
Oc1ccc(C2Nc3cccc4cccc(c34)N2)cc1,97.3% (active),–
O=C(Nc1ccc2c(c1)OCO2)c1sc2cc(Cl)ccc2c1Cl,-4% (inactive),–
Cc1ccc(C(=O)OC2CCCN(C)C2)cc1 (configuration not stated),-3.9% (inactive),–
COc1cc2c(cc1OC)C(C)N(S(=O)(=O)c1cnc(Cl)c(Cl)c1)CC2 (configuration not stated),1.8% (inactive),–
O=C(CSc1ncccn1)N1CCCC1,-5.6% (inactive),–
O=c1c2ccccc2ncn1/N=C/c1ccccc1,4.2% (inactive),–
Cc1cc2occ(CC(=O)NNC(=O)c3ccccc3F)c2cc1C,-3% (inactive),–
COc1ccc(-n2c(-c3ccc(OC)c(OC)c3)n[nH]c2=S)cc1,7.7% (inactive),–
CC(NC(=O)Cn1cc(C(F)(F)F)cc(Cl)c1=O)c1ccccc1 (configuration not stated),4.6% (inactive),–
Oc1c(Cl)cc(Cl)c(Cl)c1Cc1c(O)c(Cl)cc(Cl)c1Cl,51% (active),96.3
O=C(CN1CCC(NC(=O)Nc2ccccc2)CC1)Nc1cccc([N+](=O)[O-])c1,-3.5% (inactive),–
CCOC(=O)CC1(NC(=O)c2cc(COc3cncc(Cl)c3)on2)CCCCC1,-10.4% (inactive),–
O=S1(=O)CCN(Cc2ccccc2Cl)CC1,56.9% (active),81.5
Cc1ccc(C2Nc3cccc4cccc(c34)N2)cc1,41% (inactive),–
COc1cc(C(=O)N2CCN(C)CC2)cc(OC)c1OC,-6.9% (inactive),–
COC(=O)c1ccc(C(=O)NC2CC(C)(C)Cc3c2cnn3-c2ccc(F)cc2)nc1 (configuration not stated),-3.4% (inactive),–
COCCN1C=C2C(=O)C(C)(OC(=O)C3CCCC3)C(=O)C=C2C=C1c1ccsc1 (configuration not stated),98.2% (active),–
Cc1ccc(CN2CCNC(=O)C2CC(=O)NCc2csc(C(C)C)n2)cc1 (configuration not stated),-5.6% (inactive),–
